Source: PubChem BioAssay (NCI)
The panel holds about 83,000 compounds, 20% with a hit somewhere; the sample as a whole holds those more often.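 Values shown are percent growth following 48 h exposure of cells in 96-well plates to a single concentration of compound; below 10 was considered active.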 A number with no mark means an inactive call. Calls of active or inactive are those of the source.

Legend:
Test in all cases: NCI-60 one-dose screen, 48 h (100 = growth as untreated, 0 = no growth, -100 = all killed)
Details in all cases: 10 µM unless noted
EKVX NSCLC = test system: EKVX NSCLC
SN12C renal = test system: SN12C renal
UO-31 renal = test system: UO-31 renal
TK-10 renal = test system: TK-10 renal
ACHN renal = test system: ACHN renal
CAKI-1 renal = test system: CAKI-1 renal
A498 renal = test system: A498 renal
CCRF-CEM leukemia = test system: CCRF-CEM leukemia
MOLT-4 leukemia = test system: MOLT-4 leukemia
SR leukemia = test system: SR leukemia

SMILES | growth (EKVX NSCLC) | growth (SN12C renal) | growth (UO-31 renal) | growth (TK-10 renal) | growth (ACHN renal) | growth (CAKI-1 renal) | growth (A498 renal) | growth (CCRF-CEM leukemia) | growth (MOLT-4 leukemia) | growth (SR leukemia)
O=C(/C=C/c1cccnc1)/C=C/c1cccnc1 | 43.3% | 4.41% (active) | -81.9% (active) | 17.3% | 13% | -20.5% (active) | 93.1% | -48.4% (active) | -22.8% (active) | -57.3% (active)
C=CCOc1ccc2c(c1)CC[C@@H]1[C@@H]2CC[C@@]2(C)[C@H]1CC[C@]2(C)O | 82% | 96.7% | 92.6% | 56.7% | 85.8% | 75.4% | 90.5% | 70.7% | 72.5% | 58%
O=c1cc(-c2cccnc2)oc2c1ccc1ccccc12 | 86.3% | 80.3% | 60.5% | 114% | 69.6% | 72.9% | 61.6% | 88.1% | 103% | 39.3%
Cc1cc(C)n2nc(SCC(=O)Nc3sc4c(c3C(N)=O)CCC4)nc2n1 | 100% | 103% | 74.1% | 125% | 112% | 94.7% | 95.7% | 102% | 109% | 144%
S=C(Nc1ccc(C2=NCCN2)cc1)Nc1ccc(C2=NCCN2)cc1 | 91.9% | 98.9% | 83.4% | 100% | 99.2% | 93.9% | 101% | 104% | 93.6% | 90.4%
COc1cc2c(cc1OCCCCCn1c(-c3ccc(OCc4ccccc4)cc3)nc3cc(N4CCOCC4)ccc31)N=C[C@@H]1CCCN1C2=O | 52.5% | 23.2% | 0.0572% (active) | -13.3% (active) | -54.5% (active) | 18.5% | -74.7% (active) | 8.03% (active) | 23.7% | 137%
CC(C)[C@]12O[C@H]1[C@@H]1O[C@]13[C@]1(O[C@H]1C[C@H]1C4=C(CC[C@@]13C)C(=O)OC4)[C@@H]2OC(=O)CN(C)C | -26.9% (active) | 29.1% | -5.89% (active) | 4.34% (active) | 9.59% (active) | -48.5% (active) | -36.4% (active) | 12.4% | -11.7% (active) | -2.85% (active)
O=C(Oc1ccc[nH]c1=O)c1cccc(Cl)c1 | 104% | 108% | 96.2% | 107% | 96% | 101% | 127% | 123% | 115% | 99.2%
Nc1cc(Cl)c(S(N)(=O)=O)cc1S(N)(=O)=O | 111% | 109% | 102% | 97.5% | 101% | 107% | 116% | 95.7% | 158% | 123%
Cc1cc2c(cc1[N+](=O)[O-])NC(CNC(C)C)CC2 (stereo not given) | 95.2% | 105% | 90.7% | 97.1% | 99.7% | 99.7% | 102% | 130% | 69.6% | 119%
COC(=O)[C@]12CC[C@@H](C)[C@H](C)[C@@H]1C1=CC[C@@H]3[C@@]4(C)C=C(O)C(=O)[C@@]5(C)COC(=C54)C[C@@]3(C)[C@]1(C)CC2 | -56.7% (active) | -29.9% (active) | -50.2% (active) | -62.3% (active) | -71.7% (active) | -45.7% (active) | -78% (active) | -60.8% (active) | -72.1% (active) | -68.2% (active)
NC(N)=N/N=C(/c1ccccc1)c1ccc(Cl)cc1 | 60.6% | 68.9% | 95.4% | 94.1% | 104% | -17.2% (active) | 56.5% | 125% | 125% | 50.3%
COc1ccc2c(c1)C(=O)c1c-2c(OCCCN(C)C)nc2cc(Br)ccc12 | 61.8% | 62.2% | -34.7% (active) | 76.7% | 3.65% (active) | 69.6% | 76.3% | -27.6% (active) | 21.1% | -21.3% (active)
O=C1/C(=C/c2ccc3cccc(Cl)c3n2)SC(=S)N1CCc1ccc(O)cc1 | 83.7% | 87.1% | 39.8% | 129% | 82.6% | 51% | 58.6% | 6.53% (active) | 48.9% | 79%
